Screening results: PubChem BioAssay, several laboratories
Only some compounds are listed: those with a hit (about 4.9% of all), similar ones and a draw of the others.
Platelet DG rel: modulates dense granule release in human platelets | human platelet-rich plasma, SFLLRN dense granule ATP release, luminescence | inhibition, %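 (compounds screened at 7.5 µM in platelet-rich plasma)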 | 0.22% of 300,000 active | AID 1663;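 active = mean replicate score, as percent of positive control, at or above 50; inconclusive = mean below 50 but at least one replicate at or above 50; inactive = mean and every replicate below 50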
HSF1 inhib: HSF1 inhibition | NIH3T3-HGL HSE-luciferase, MG132-induced, luminescence 8 h; hits give low values | activity change, negative = inhibition, % at 7.5 µM (by protocol) | 0.77% of 300,000 active;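 active = more than half of replicate wells show activity change below -50%, luminescence cut by over half; inconclusive = some wells, but at most half, below -50%; inactive = no replicate well below -50%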;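 note: luciferase reports HSF-1 transcriptional activity via heat shock element; 0% = median of DMSO wells and -100% = zero luminescence signal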
HSP90 inh: blocks HSP90-mediated luciferase refolding in reticulocyte lysate. 0.91% of 290,000 active. inhibition, % at 5.6 µM. AID 1789. Rabbit reticulocyte lysate, luciferase refolding luminescence, 3 h;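 active = inhibition above the screen-wide mean plus 3 SD, computed separately per campaign, cut at about 16% in these data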;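 note: 0% = DMSO wells and 100% = 60 µM geldanamycin wells; inhibitors lower the luminescence because luciferase stays unfolded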
dFosB activator: enhances mouse delta FosB homodimer DNA binding. activation, % at 25 µM. AID 493131. P13346. purified delta FosB, TAMRA-CDK5 oligo fluorescence polarization; percent of positive-control signal above neutral wells. 0.99% of 340,000 active;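 active = mean activation above about 17%, with every replicate also reaching it, limit read from the data, passing the limit was not always enough; inconclusive = only one of the two conditions met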
HSF-1 act: increases HSF-1 driven luciferase reporter signal; NIH3T3-HGL HSF-1 luciferase reporter, MG132, 8 h; 100% = twice DMSO control signal; activation, % at 9 µM; 1.7% of 300,000 active;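 active = mean replicate activation of at least 50% with a set share of replicates each reaching 50%; inconclusive = only one of those two conditions met; inactive = mean below 50% and too few replicates reaching it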;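 note: 0% = median of the neutral control wells and 100% = twice that signal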
MPTP block: inhibitors of mitochondrial permeability transition pore | isolated mouse mitochondria, Ca2+ swelling absorbance, 30 min | inhibition, % at 10 µM | 1.4% of 360,000 active;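 active = inhibition of 50% or more, scaled per plate between neutral and stimulator controls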;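 note: 0% = DMSO wells given calcium and 100% = 1 mM EGTA wells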
HSP90 inh confirm: confirmation of HSP90 inhibitors. rabbit reticulocyte lysate, luciferase refolding luminescence, 3 h. shares compounds with HSP90 inh. AID 1846. inhibition, % at 5.9 µM. 64% of 2,300 active; in the data active = inhibition above about 18%;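 note: 0% = vehicle wells and 100% = reference inhibitor wells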
FLuc counter: counter-screen for HSP90 inhibitors: inhibitors of firefly luciferase; purified native firefly luciferase, luminescence; AID 1847; shares compounds with HSP90 inh; 48% of 2,300 active; inhibition, % at 5.9 µM;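 active = inhibition above the mean inhibition of all tested sample wells plus 3 SD, cut at about 10% in these data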;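 note: 0% = DMSO with luciferase and 100% = wells lacking luciferase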
Active calls of the source: *; ? = inconclusive; nt = no result given.

SMILES	Platelet DG rel	HSF1 inhib	HSP90 inh	dFosB activator	HSF-1 act	MPTP block	HSP90 inh confirm	FLuc counter
CCOC(=O)N1N=C(c2ccc(C)cc2)CC1(O)C(F)(F)F (configuration not stated)	1	-8	20*	-2	3	0	48*	43*
Oc1ccc(C2=CSC3=NCCN23)cc1O	-3	-3	0	-8	11	0	nt	nt
C/C(=N\Nc1ccc(C(=O)O)cc1)c1ccc(Br)cc1	6	-19	46*	-9	-34	1	78*	67*
CN(C)c1ccc(-c2nc3ccccn3c2/N=C/c2ccc(Br)cc2)cc1	12	0	18*	-5	24	6	35*	19*
O=C(/C=C/c1ccccc1Cl)Nc1cccc(S(=O)(=O)NC2=NCCCCC2)c1	-1	20	-1	-12	41	2	nt	nt
CCCCOc1ccc(C(=O)Nc2ccc3c(c2)C(=O)NC3=O)cc1	-12	0	1	6	0	0	nt	nt
Cc1c(NC(=O)C(C)OC(=O)/C=C/c2ccc3c(c2)OCO3)c(=O)n(-c2ccccc2)n1C (configuration not stated)	-6	-1	-2	-4	-12	0	nt	nt
Cc1ccc(C(=O)Nc2ccc3ccccc3c2)cc1	19	-35	69*	-6	-39	0	76*	69*
CCOc1ccc(-c2nc(CN(Cc3ccccc3)C[C@@H]3CCC(=O)N3)c(C)o2)cc1	0	-6	23*	-14	-8	0	41*	-5
COc1ccc(CCn2c(=N)c(C(=O)NCCN3CCOCC3)cc3c(=O)n4ccccc4nc32)cc1OC	-16	2	-7	-1	-4	-1	nt	nt
Cc1nc(SCc2cccc(C(=O)O)c2)nc2c1CCCC2	10	-27	18*	5	-33	-1	47*	18*
Nn1cnnc1N/N=C/c1ccc(Cl)c([N+](=O)[O-])c1	-11	-98*	46*	-5	-97	0	-3	-6
O=C(CSc1cn(CCNC(=O)c2ccccc2)c2ccccc12)NCc1ccco1	17	2	28*	5	9	-2	25*	-8
Cc1cc(C)c2oc(C(=O)Nc3ccc(S(=O)(=O)Nc4nccs4)cc3)cc(=O)c2c1	-27	0	0	2	-3	6	nt	nt
NNC(=O)c1cccc(COc2ccc3c(c2)CCC3)c1	18	?	36*	5	-58	0	66*	56*
O=C(/C=C/c1ccccc1)Nc1ccc2c(c1)OCCO2	0	5	32*	5	20	-2	51*	48*
CN(C)CC/C=C1\c2cc(F)ccc2CSc2ccccc21	-4	-2	-1	2	6	21	nt	nt
O=C(CSC(=S)N1CCCCC1)c1ccccc1	8	23	54*	1	18	-3	73*	64*
O=C1Cc2cc(NS(=O)(=O)c3ccc([N+](=O)[O-])cc3)cc3c2N1CCC3	3	13	nt	3	7	-1	nt	nt
CCOc1cc(/C=C2\N=C(SC)SC2=O)cc([N+](=O)[O-])c1OC(C)=O	10	-5	-2	-8	-5	23	nt	nt
CC(C)(C)C(=O)N1CCc2cc(-c3csc(N)n3)ccc21	12	?	57*	-5	-51	-3	76*	70*
CC(C)(C)C1N=C(c2ccc3ccccc3c2)OC1=O (configuration not stated)	nt	nt	nt	-2	nt	-2	nt	nt
O=C(Nc1ccc2nn(-c3ccccc3)nc2c1)c1cccnc1	nt	nt	-3	-19	nt	0	nt	nt
Cc1cccc([C@@H]2[C@@H]3C(=O)N(Cc4ccccc4)C(=O)[C@@H]3[C@]3(Cc4ccc(Cl)cc4)C(=O)N(c4ccc(Br)cc4)C(=O)N23)c1	-2	2	27*	-2	-9	2	12	-7
COc1ccccc1NC(=O)CSc1nc2ccccc2cc1Cc1ccccc1	8	5	31*	-3	11	-1	24*	-12
COc1ccc2cc(S(=O)(=O)NCc3cccnc3)ccc2c1	1	8	2	-10	15	0	nt	nt
Clc1ccc2nc(-c3ccccc3)cn2c1	19	36	36*	-6	34	0	55*	42*
